The values that follow come from PubChem BioAssay (NCI).

Molecules are shown by their SMILES. Compounds without any hit were thinned out: in the full panel of roughly 83,000, 20% have a hit.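 Growth was measured after 48 h exposure to one concentration of compound in 96-well plates. Values under 10 count as active.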 The source made the active and inactive calls.

The assay has as its system BT-549 breast. Put plainly: NCI-60 one-dose screen, 48 h (100 = growth as untreated, 0 = no growth, -100 = all killed). The following applies: 10 µM. On the procedure: Growth inhibition of the BT-549 human tumor cell line is measured as a screen for anti-cancer activity. Cells are grown in 96 well plates and exposed to the test compound for 48 hours. Compounds are tested at a single concentration, which is 10^-5 M for most compounds. The reported endpoint is percent growth (GI% or GIPRCNT), where numbers from 0 - 100% represent growth inhibition, and numbers from -100% - 0 represent cell death. For example, a value of 40 represents 60% growth inhibition. A value of 0 means no net growth occurred over the course of the experiment. A value of -40 indicates 40% of cells at the beginning of the experiment died by the end of the experiment. A value of -100 means all cells are dead at the end of the experiment.
NCI-60 Human Tumor Cell Lines Screen was performed using the standard one-dose NCI protocol, which is described in more detail at https://dtp.cancer.gov/discovery_development/nci-60/default.htm.
Compounds with GIPRCNT values below 10 were considered active. Activity score was based on GIPRCNT using the following formula: […]
Score is 0 for GIPRCNT values of 100 or above, 50 for GIPRCNT values of 0, and 100 for GIPRCNT values of -100.
As to `CC[C@@]12CC(C(=O)OC)=C3Nc4cc5c(cc4[C@@]34CCN(C[C@H]3O[C@H]31)[C@@H]24)[C@@H]1[C@H](O5)[C@@H](O)[C@@]2(CC)CC(C(=O)OC)=C3Nc4cc(OC)ccc4[C@@]34CCN1[C@@H]24`, the growth was -16.9% (active).
For `CCOP(=O)(OCC)C(NC(C)=O)C(=O)SCCN` (stereo not given), the growth was 111% (inactive).
For the molecule `COc1ccc(OC)c(/C=C/C(=O)c2nc3ccccc3n2Cc2ccc(F)cc2)c1`, the growth is -58.2% (active).
`CC(C)N=C([Se])NC(=O)c1cccs1`: the growth was 43.7% (inactive).
Turning to `O=C(NC([Se])=NC1CCCCC1)c1ccccc1`, the growth was 75.8% (inactive).
In the case of `C[C@H]1[C@H](OC(=O)CCC(=O)N(CCCc2cn(-c3ccc(C#N)cc3)nn2)CCNc2ccnc3cc(Cl)ccc23)O[C@@H]2OC3(C)CC[C@H]4[C@H](C)CC[C@@H]1[C@@]24OO3` it was 24.2% (inactive); in that of `O=C(/C=C/c1ccccc1)c1nc2ccccc2n1Cc1ccc(Br)cc1`, -69.8% (active); in that of `CC1=C(C=O)C2=C(C)C3(CC3)[C@@](C)(O)C(=O)C2=C1`, -14.5% (active).
`COCCOCCOCCOc1ccc(-n2cc(-c3ccc(O[C@H]4O[C@@H]5OC6(C)CC[C@H]7[C@H](C)CC[C@@H]([C@H]4C)[C@@]57OO6)cc3)nn2)cc1`: the growth is 3.83% (active).
In the case of `CC12CCC3(CCC(=O)NCCCNc4ccnc5cc(Cl)ccc45)[C@@](C)(OO[C@]3(C)O1)O2`, the growth was -7.38% (active).
Consider `COc1ccc(/C=C/C(=O)c2nc3ccccc3n2Cc2ccc(Br)cc2)cc1`, for which the growth is 70.3% (inactive).
`C[C@H]1[C@@H](CC(=O)N[C@@H](Cc2coc3ccccc23)B(O)O)O[C@@H]2OC3(C)CC[C@H]4[C@H](C)CC[C@@H]1[C@@]24OO3`: the growth was -92% (active).
With `CC12OOC(C)(OO1)C2CCC(=O)NCCNc1ccnc2cc(Cl)ccc12` (stereo not given), the growth is 106% (inactive).
With `COP(=O)(CC(F)(F)C(F)(F)F)OC`, the growth was 37.3% (inactive).
As for `C[C@H]1[C@H](OC(=O)CCC(=O)N(CCCc2cn(-c3ccc([N+](=O)[O-])cc3)nn2)CCNc2ccnc3cc(Cl)ccc23)O[C@@H]2OC3(C)CC[C@H]4[C@H](C)CC[C@@H]1[C@@]24OO3`, the figure is 43% (inactive); as for `CC[C@]12C=CCN3CC[C@@]4(c5ccc(OC)cc5N(C)[C@H]4[C@@](O)(C(=O)OC)[C@@H]1OC(=O)CCC[P+](c1ccc(C)cc1)(c1ccc(C)cc1)c1ccc(C)cc1)[C@@H]32`, -96.9% (active).
Consider `CC12OOC(C)(OO1)C2CCC(=O)OCCNc1ccnc2cc(Cl)ccc12` (stereo not given), for which the growth was 93.1% (inactive).
For `C[C@H]1[C@@H](Oc2ccc(-c3cn(-c4ccnc5cc(Cl)ccc45)nn3)cc2)O[C@@H]2OC3(C)CC[C@H]4[C@H](C)CC[C@@H]1[C@@]24OO3`, the growth is 24.9% (inactive).
Regarding `COC(=O)C[C@](O)(CCC(C)C)C(=O)O[C@H]1C(OC)=C[C@@]23CCCN2CCc2cc4c(cc2[C@@H]13)OCO4`, the growth was -33.7% (active).
Turning to `CC1=C(CCC=NNC(N)=O)C2=C(C)C3(CC3)[C@@](C)(O)C(=O)C2=C1`, the growth was -33.7% (active).
On to `O=C(/C=C/c1ccc(Cl)cc1Cl)c1nc2ccccc2n1Cc1ccc(F)cc1`, for which the growth was 24.4% (inactive).
`C#CC[Se]C(=O)c1ccc(C(=O)[Se]CC#C)s1`: the growth was 101% (inactive).
On to `CC[C@]12C=CCN3CC[C@@]4(c5ccc(OC)cc5N(C)[C@H]4[C@@](O)(C(=O)OC)[C@@H]1OC(=O)CCC[P+](c1ccc(F)cc1)(c1ccc(F)cc1)c1ccc(F)cc1)[C@@H]32`, for which the growth was -9.4% (active).
As for `CC1=C(COCCOC(=O)c2ccc(S(=O)(=O)F)cc2)C2=C(C)C3(CC3)[C@@](C)(O)C(=O)C2=C1`, the figure is -83% (active).
Take `CC[C@]12C=CCN3CC[C@@]4(c5ccc(OC)cc5N(C)[C@H]4[C@@](O)(C(=O)OC)[C@@H]1OC(=O)CCCC[P+](c1ccc(OC)cc1)(c1ccc(OC)cc1)c1ccc(OC)cc1)[C@@H]32`: the growth was -96.7% (active).
In the case of `COc1cc(OC)c(S(=O)(=O)N(CCCl)CCCl)cc1C(=O)/C=C/c1ccc(C)cc1` it was 93.8% (inactive); in that of `C=CC[Se]C(=O)c1ccc(C(=O)[Se]CC=C)s1`, -92.3% (active).
With `COc1cc2cc(C(=O)N3C[C@@H](CCl)c4c3cc(OC(=O)N3CCN(C(=O)CCC(=O)N5CCN(C)CC5)[C@@H]5CSSC[C@@H]53)c3ccccc43)[nH]c2c(OC)c1OC`, the growth is -81.3% (active).
For the molecule `CCOP(=O)(CC(F)(F)C(F)(F)F)OCC`, the growth was 49% (inactive).
Regarding `COc1cc(OC)c(/C=C/C(=O)c2nc3ccccc3n2Cc2ccc(F)cc2)c(OC)c1`, the growth was 77.8% (inactive).
As for `O=C(NC([Se])=NC1CCCCC1)c1ccc2c(c1)OCO2`, the growth is 96.7% (inactive).
In the case of `CC1=C(CCC=O)C2=C(C)C3(CC3)[C@@](C)(O)C(=O)C2=C1` it was -23% (active); in that of `CC(=C\C(=O)Oc1ccc2c3c1OC1C(O)CCC4(O)C(C2)N(CC2CCC2)CCC314)/C=C1\CCCc2ccccc21` (stereo not given), 58.7% (inactive).
Take `O=C(/C=C/c1ccc(Cl)cc1)c1nc2ccccc2n1Cc1ccc(Br)cc1`: the growth was 37.2% (inactive).
In the case of `O=C(/C=C/c1ccc(F)cc1)c1nc2ccccc2n1Cc1ccc(F)cc1`, the growth was -23.8% (active).
Turning to `CC[C@]12C=CCN3CC[C@@]4(c5ccc(OC)cc5N(C)[C@H]4[C@@](O)(C(=O)OC)[C@@H]1OC(=O)CCCC[P+](C1CCCCC1)(C1CCCCC1)C1CCCCC1)[C@@H]32`, the growth was -97.4% (active).
Take `CC[C@]12C=CCN3CC[C@@]4(c5ccc(OC)cc5N(C)[C@H]4[C@@](O)(C(=O)OC)[C@@H]1OC(=O)CCCC[P+](c1ccc(C)cc1)(c1ccc(C)cc1)c1ccc(C)cc1)[C@@H]32`: the growth is -97% (active).
For `COc1cc2cc(C(=O)N3C[C@@H](CCl)c4c3cc(OC(=O)N3CCN(C)[C@@H]5CSSC[C@H]53)c3ccccc43)[nH]c2c(OC)c1OC`, the growth is -96.4% (active).
With `C[C@H]1[C@H](OC(=O)CCC(=O)Nc2cnccn2)O[C@@H]2OC3(C)CC[C@H]4[C@H](C)CC[C@@H]1[C@@]24OO3`, the growth is 24% (inactive).
As for `O=C(NCCCCC(c1ccc(F)cc1)c1ccc(F)cc1)Nc1ccc([N+](=O)[O-])c(C(F)(F)F)c1`, the growth is -28% (active).
